Reference: PubChem BioAssay AID1259421 (Broad Institute, 2018)
Several values for one entry are separate records, joined by “and”; a condition that tells them apart may be missing. Equal entries are not always repeated. The whole screen tested about 6,400 compounds, of which about 610 (9.5%) were called active. No stated cut-off is given here; in the data, active means activity change below about -70%; inconclusive means no clear call, values can overlap the other calls; inactive means above that. For the sample, actives were picked, then their nearest neighbours and some compounds at random. The source holds several records for some structures; these can differ, active in one and inactive in another. *1 amine or outer side, *2 acyl side, *3 side chain or, on linkers, in order; H or OH if unused. Where a SMILES comes first, the peptide text is derived from it. [ ]: non-standard residue; d: D form. LeuΨ(S-CHOHCH2)Ala = CC(C)C[C@H](N[*:1])[C@@H](O)C[C@@H](C)C(=O)[*:2]

Test: Toxoplasma gondii ME49Luc growth in HeLa cells, luciferase, no IFN-y, primary screen (AID 1259421)
Details: T. gondii ME49Luc in HeLa, 72 h, stronger effect = lower value, concentration not given here

Row | SMILES | activity change, negative = inhibition
1 | O=C1NC(O)CCN1[C@@H]1O[C@H](CO)[C@@H](O)[C@H]1O (stereo not given in full) | -5.72% (inactive)
2 | NC1[C@H]2CN(c3nc4c(cc3F)c(=O)c(C(=O)O)cn4-c3ccc(F)cc3F)C[C@@H]12 (stereo not given in full) | -37.5% (inactive)
3 | CC(=O)Oc1c(C)cc(OCC(O)CNC(C)C)c(C)c1C (stereo not given) | -4.5% (inactive)
4 | Oc1cc(O)c2c(c1)O[C@H](c1ccc(O)c(O)c1)[C@@H](O)C2 | 6.21% (inactive) and -16.6% (inactive)
5 | CN1C(C(=O)Nc2ccccn2)C(=O)c2ccccc2S1(=O)=O (stereo not given) | 35.3% (inactive) and 14.6% (inactive)
6 | COc1ccc(Cc2nccc3cc(OC)c(OC)cc23)cc1OC | -2.52% (inactive) and -6.18% (inactive)
7 | COC(=O)C1C(O)CCC2CN3CCc4c([nH]c5ccccc45)C3CC21 (stereo not given) | 6.81% (inactive)
8 | CC(C)O.CC(C)O.CC(C)O.[In] | 12.3% (inactive)
9 | COc1cc2c(N3CCN(C(=O)Nc4ccc(OC(C)C)cc4)CC3)ncnc2cc1OCCCN1CCCCC1 | 11% (inactive)
10 | O=C(NCCCN1CCC2(CC1)OCc1ccccc12)[C@H]1CCCN1Cc1ccccc1 | 18.8% (inactive)
11 | CCCCCCCCCCCCCCCC[N+](C)(C)Cc1ccccc1 | -3.66% (inactive)
12 | COc1c(N2C[C@@H]3CCCN[C@@H]3C2)c(F)cc2c(=O)c(C(=O)O)cn(C3CC3)c12 | -7.38% (inactive)
13 | CN(C)C(=O)Nc1cccc(-c2ccc(N(C)C)cc2)c1 | 27.1% (inactive)
14 | Cc1cnc(Nc2ccc(N3CCN(C)CC3)cc2)nc1Nc1cccc(S(=O)(=O)NC(C)(C)C)c1 | -76.6% (active)
15 | CCOCCn1c(C2CCN(CCc3ccc(C(C)(C)C(=O)O)cc3)CC2)nc2ccccc21 | 20.9% (inactive)
16 | Cc1ccc(C(=O)c2cc(O)c(O)c([N+](=O)[O-])c2)cc1 | -80% (active) and 2.13% (inactive)
17 | O=c1[nH]ccc2c(S(=O)(=O)N3CCCNCC3)cccc12 | 13.8% (inactive) and 2.48% (inactive)
18 | Cc1cccc(/C=N/Nc2cc(N3CCOCC3)nc(OCCc3ccccn3)n2)c1 | -83.9% (active)
19 | O=C(/C=C/c1ccccc1)NC(NC(=S)Nc1ccc(Cl)cc1)C(Cl)(Cl)Cl (stereo not given) | -82.6% (active)
20 | O=C(NCC(=O)N1CC[C@H](NC2CCC(O)(c3ccc(-c4ncccn4)cn3)CC2)C1)c1cccc(C(F)(F)F)c1 (stereo not given in full) | 13.2% (inactive)
21 | Cn1cc(C[C@@H](N)C(=O)O)c2ccccc21 | 16% (inactive)
22 | O=C(O)CCCc1c[nH]c2ccccc12 | 16.7% (inactive)
23 | Cc1cc(=O)c(C(=O)N[C@@H](C(=O)N[C@@H]2C(=O)N3C(C(=O)O)=C(CSc4nnnn4C)CS[C@H]23)c2ccc(O)cc2)c[nH]1 | 9.23% (inactive)
24 | O=C(O)c1cc(O)c2c(c1)C(=O)c1cccc(O)c1C2=O | 18.1% (inactive)
25 | NC(=O)c1cnc(N[C@@H]2CCCC[C@@H]2N)nc1Nc1cccc(-n2nccn2)c1 | -82.6% (active) and -7.89% (inactive)

Row | SMILES | activity change, negative = inhibition
26 | CC(C)COC(=O)c1ccc(N)cc1 | 47.4% (inactive)
27 | CCC(=O)O[C@]1(C(=O)CO)CC[C@H]2[C@@H]3CCC4=CC(=O)CC[C@]4(C)[C@H]3CC[C@@]21C | -9.17% (inactive)
28 | O=C(NC1CCN(CCCCC2(C(=O)NCC(F)(F)F)c3ccccc3-c3ccccc32)CC1)c1ccccc1-c1ccc(C(F)(F)F)cc1 | -89% (active)
29 | CCCC(=O)O[C@@]1(C(=O)COC(C)=O)CC[C@H]2[C@@H]3C[C@H](F)C4=CC(=O)C=C[C@]4(C)[C@]3(F)[C@H](O)C[C@@]21C | 6.24% (inactive)
30 | O=C(Nc1cccc(Cl)c1)c1ccccn1 | 154% (inactive)
31 | O=C(NOCC(O)CO)c1cc(Br)c(F)c(F)c1Nc1ccc(I)cc1F (stereo not given) | 8.99% (inactive)
32 | C[C@@]1(C(=O)Nc2ccc(F)nc2)CCCN1c1nc(Nc2cc(C3CC3)[nH]n2)c2cccn2n1 | -54.4% (inactive)
33 | COc1ccc(CN2C(=O)C(=O)c3cc(OC(F)(F)F)ccc32)cc1 | -31.8% (inactive)
34 | C[N+](C)(C)[C@@H](Cc1c[nH]c(=S)[nH]1)C(=O)O | 3.37% (inactive)
35 | CCn1cnc(C(=O)NC)c1C(=O)NC | 4% (inactive)
36 | O=C(O)c1ccc2c(c1)nc(Nc1cccc(Cl)c1)c1ccncc12 | -81.6% (active)
37 | OCCN1CCN(CCCN2c3ccccc3Sc3ccc(C(F)(F)F)cc32)CC1 | -60% (inactive) and -63.7% (inactive)
38 | CCC(CC)(NC(=O)C(C)C)C(=O)N[C@@H](CCCN=C(N)N)C(=O)NC1(C(=O)NC(c2ccc(F)cc2)c2ccc(F)cc2)CCCC1 | 12.8% (inactive)
39 | C=C[C@@H](C1=CC(=O)C(OC)=C(OC)C1=O)c1ccccc1 | -1.89% (inactive)
40 | CC(C)(C)c1ccc(C(O)CCCN2CCC(C(O)(c3ccccc3)c3ccccc3)CC2)cc1 (stereo not given) | -86.1% (active) and 8% (inactive)
41 | CC(C)C[C@@H](NC(=O)OCC1c2ccccc2-c2ccccc21)C(=O)O | 145% (inactive) and 359% (inactive)
42 | O=c1c(OC2OC(CO)C(O)C(O)C2O)c(-c2ccc(O)c(O)c2)oc2cc(O)cc(O)c12 (stereo not given) | -1.42% (inactive)
43 | COc1cccc(NC(=O)/C=C/c2ccc(Cl)cc2)c1 | 290% (inactive) and 329% (inactive)
44 | CNC(=O)[C@H]1O[C@@H](n2cnc3c(NCc4cccc(I)c4)nc(Cl)nc32)[C@H](O)[C@@H]1O | -25.8% (inactive)
45 | COc1nccc(-c2c(-c3ccc(F)cc3)ncn2C2CCNCC2)n1 | -64.9% (inactive)
46 | Cn1c2ccccc2c2c3c(c4c5ccccc5n(CCC#N)c4c21)CNC3=O | -94.9% (active)
47 | Cc1cc(Nc2cc(CN3CCOCC3)c3nc(C)c(Cc4ccc(Cl)cc4F)n3n2)n[nH]1 | -76.1% (active)
48 | O=C1C(Cl)=C(NCCN2CCOCC2)C(=O)c2ncccc21 | -78.2% (active)
49 | N[C@@H]1c2cccnc2[C@H](OC(=O)N2CCC(n3c(=O)[nH]c4ncccc43)CC2)CC[C@H]1c1cccc(F)c1F | -1.69% (inactive)
50 | CC[C@@H](Nc1c(Nc2cccc(C(=O)N(C)C)c2O)c(=O)c1=O)c1ccc(C)o1 | -16.5% (inactive)

Row | SMILES | activity change, negative = inhibition
51 | COc1cccc2c1C(=O)c1c(O)c3c(c(O)c1C2=O)C[C@@](O)(C(=O)CO)C[C@@H]3O[C@H]1C[C@H](N)[C@@H](O)[C@H](C)O1 | -80.9% (active)
52 | CC(C)C[C@H](NC(=O)[C@H](CC(N)=O)NC(=O)[C@@H](NC(=O)[C@@H](N)CCC(=O)O)C(C)C)[C@@H](O)C[C@@H](C)C(=O)N[C@@H](C)C(=O)N[C@@H](CCC(=O)O)C(=O)N[C@@H](Cc1ccccc1)C(=O)O (H-EVN[LeuΨ(S-CHOHCH2)Ala]AEF-OH) | 3.01% (inactive)
53 | Cc1cnc(NC(=O)C2C(=O)c3ccccc3S(=O)(=O)N2C)s1 (stereo not given) | 17.6% (inactive) and 14.2% (inactive)
54 | COc1ccc(-c2nc3ccc(C4=NNC(=O)CC4C)cc3[nH]2)cc1 (stereo not given) | 21.8% (inactive)
55 | Cc1ccn(-c2cc(Cl)ccc2[C@@H](Oc2cc(-c3ccc(C[C@H](N)C(=O)O)cc3)nc(N)n2)C(F)(F)F)n1 | 16.1% (inactive)
56 | COc1ccc(-c2cc(=O)c3c(O)cc(O[C@@H]4O[C@@H](CO[C@@H]5O[C@H](C)[C@@H](O)[C@H](O)[C@H]5O)[C@H](O)[C@@H](O)[C@H]4O)cc3o2)cc1O | 6.66% (inactive)
57 | Cc1cc2nc3c(=O)[nH]c(=O)nc-3n(CC(O)C(O)C(O)CO)c2cc1C (stereo not given) | 28.7% (inactive) and -4.94% (inactive)
58 | Cc1cc(O)cc(=O)o1 | 2.59% (inactive)
59 | CCN(CC)Cc1ccc2cc(COC(=O)Nc3ccc(C(=O)NO)cc3)ccc2c1 | -81.2% (active)
60 | CC(=O)O[C@]1(C(C)=O)CCC2C3C=C(Cl)C4=CC(=O)[C@@H]5C[C@@H]5[C@]4(C)C3CC[C@@]21C (stereo not given in full) | 11.3% (inactive)
61 | COc1cc2nccc(Oc3ccc(NC(=O)Nc4ccc(F)cc4F)c(F)c3)c2cc1OC | -38.1% (inactive)
62 | CCc1cnn2c(NCc3ccc[n+]([O-])c3)cc(N3CCCC[C@H]3CCO)nc12 | -74.2% (active)
63 | c1cncc(CN2CCC(n3ncc4c(N5CCOCC5)nc(-c5ccc6[nH]ccc6c5)nc43)CC2)c1 | -77.6% (active)
64 | c1ccc(-c2[nH]ncc2-c2ccnc3ccccc23)nc1 | -65.8% (inactive) and -82.5% (active)
65 | CC1COC2(CCN(c3nc(=O)c4cc(C(F)(F)F)cc([N+](=O)[O-])c4s3)CC2)O1 (stereo not given) | 301% (inactive)
66 | COc1cc(SC)ccc1C(=O)N1CCC(Cc2ccccc2)CC1 | 36.5% (inactive) and 48.1% (inactive)
67 | NC(=O)c1ccc(-c2nc(-c3ccc4c(c3)OCO4)c(-c3ccccn3)[nH]2)cc1 | -37% (inactive)
68 | CCS(=O)(=O)N1CCN(c2ccc(Nc3ncc(C(N)=O)c(NC4CC4)n3)cc2)CC1 | -79.3% (active)
69 | O=C(O)c1cc(=O)c2c3nc4ccccc4oc-3cc(=O)c2[nH]1 | 1.96% (inactive)
70 | CC(C)(C(=O)O)c1ccc(C(=O)CCCN2CCC(OC(c3ccccc3)c3ccccc3)CC2)cc1 | 6.98% (inactive)
71 | CCOc1cc(C(=O)Nc2ccc(Cl)c(-c3nc4ccccc4[nH]3)c2)cc(OCC)c1OCC | -69.9% (inactive)
72 | CC(=O)[C@@]12O[C@](C)(c3ccccc3)O[C@@H]1CC1C3CCC4=CC(=O)CC[C@]4(C)C3CC[C@@]12C (stereo not given in full) | -11.3% (inactive)
73 | C=CCn1c(=O)n(C2OC(CO)C(O)C2O)c2nc(N)[nH]c(=O)c21 (stereo not given) | 0.162% (inactive)
74 | CC(C)C[C@H](NC(=O)CNC(=O)c1cc(Cl)ccc1Cl)B1OC(=O)CC(CC(=O)O)(C(=O)O)O1 (stereo not given in full) | -87.8% (active)
75 | CC1=CC2C(CC1=O)C(C)=CCC2C(C)C (stereo not given) | 4.22% (inactive)
